Data on 40 molecules can be found in PubChem BioAssay (NCATS).

Records with an inconclusive call do not appear. Values without a mark were called inactive. Active and inactive are the calls of the source. Calls come from the whole dose curve; as a rule, active = well fitted inhibition curve with a large enough effect; inconclusive = small, poorly fitted or top-dose-only effect; inactive = flat fitted curve, though single readings scatter.
Potency is the fitted concentration of half-maximal effect.

The experiment is described as follows: BET inhibitor-based combinations targeting novel dependencies in MECOM-rearranged (r) AML: AML-191 cell line (AID 2202236; note: nearly all actives have a fitted effect of over 35% in size;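 for viability (% of control): plate controls were vehicle wells for no effect and wells without cells for full effect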). The conditions noted are these: AML-191 viability, CellTiter-Glo luminescence, 48 h; series mostly up to 46 µM; viability (% of control): at the top concentration. From the text:
Ecotropic viral insertion site 1 (EVI1) is located on chromosome 3q26.2 as part of the MECOM (MDS and EVI1 complex) locus. Under normal hematopoiesis, EVI1 is a regulator of hematopoietic stem cell maintenance and self-renewal and EVI1 levels decrease as the cells differentiate. In approximately 5-10% of de novo acute myeloid leukemia (AML) EVI1 is aberrantly expressed, including Chromosomal inv(3)(q21;q26.2) or t(3;3)(q21;q26.2) alterations (MECOM-r) that account for about 50% of AML with EVI1 overexpression 31. AMLs with high levels of EVI1 have a poor prognosis and an overall survival time averaging between 10-14 months. EVI1 overexpression confers resistance in leukemia cells, highlighting the need to develop new targeted therapies for EVI1 overexpressing AMLs.
Here, we performed an unbiased chemical drug screening by evaluating the single agent activity of a collection of 2,480 oncology-focused, approved and investigational drugs (NCATS Mechanism Interrogation Plates, MIPE v5.0) against a panel of seven AML cell lines. These included four MECOM-r cell-lines (AML-191, AML-194, UCSD-AML1 and HNT-34) and three non-MECOM-r AMLs (MV4-11, OCI-AML3 and SET-2). Exploiting the mechanistic redundancy built in the library, we identified target-level sensitivities in MECOM-r AML cells and relative activity as compared to other AML subtypes.
A collection of 2480 mechanistically annotated dugs (MIPE v5.0) was used to screen four 3q26.2 rearranged AML cell lines and three non-3q26.2 rearranged AML cell lines. This library purposely exploits redundancy by including multiple inhibitors of key onco-targets, while simultaneously encompassing mechanistic diversity, targeting more than 800 distinct mechanisms of action. Briefly, cells were seeded in 5 uL of growth media using a Multidrop Combi dispenser into 1536 well white polystyrene tissue culture treated plates (Corning) at a density of 500cells/well. For each cell-line, for each of the 2480 drugs in MIPE v5.0 library, an 11-point dose curve was generated via a 1536 pin-tool. Plates were incubated for 48 hr at standard incubator conditions, covered by a stainless steel gasketed lid to prevent evaporation. Cell viability was determined by luminescence based, Cell Titer Glo assay (Promega). In detail, 3 uL of Cell Titer Glo were added to each well and plates were incubated at room temperature for 15 min with a stainless-steel lid in place. Luminescence readings were taken using a Viewlux (PerkinElmer) with a 2 s exposure time per plate. Compound dose-response curves were normalized to DMSO and empty well controls on each plate. Quantitative drug activity data from dose-response curves was determined utilizing area Under the Curve (AUC) and Z-transformed AUC (Z-AUC, a mean-centering transformation applied to each individual cell-line screened).
(ATP-based viability assays read luminescence as a measure of living cells.)
For the molecule `Cc1c(C)c2c(c(C)c1O)CCC(C)(COc1ccc(CC3SC(=O)NC3=O)cc1)O2` (stereo not given), the “viability (% of control)” value is 93.4%.

Take `Cc1c(C(=O)N2CCOc3ccc(-c4ccc(N)nc4)cc3C2)ccc(S(C)(=O)=O)c1F`: the Potency is 1.86 µM (active).

As for `c1ccc2c(CCNc3ccc(Nc4ccncc4)cc3)c[nH]c2c1`, the Potency was 10.5 µM (active).

Regarding `Cc1ccc(-c2ccc3ncc4c(c3n2)n(C2CCN(C(=O)[C@H](C)O)CC2)c(=O)n4C)cn1`, the Potency is 0.166 µM (active).

As to `CC[C@H](C)C(=O)O[C@H]1C[C@@H](C)C=C2C=C[C@H](C)[C@H](CC[C@@H]3C[C@@H](O)CC(=O)O3)[C@H]21`, the Potency was 10.5 µM (active).

Take `CN1CCC(COc2cnc(-c3cccc(Cn4nc(-c5cccc(C#N)c5)ccc4=O)c3)nc2)CC1`: the “viability (% of control)” value is 104%.

Consider `CC(=O)O[C@H]1C[C@@H]2CC[C@H]3[C@H]4C[C@H]([N+]5(C)CCCCC5)[C@@H](OC(C)=O)[C@@]4(C)CC[C@@H]3[C@@]2(C)C[C@H]1[N+]1(C)CCCCC1`, for which the “viability (% of control)” value was 103%.

With `CC1=NN(c2ccccc2)C(=O)C1`, the “viability (% of control)” value was 105%.

On to `CNC1CCC(N(Cc2cccc(-c3ccncc3)c2)C(=O)c2sc3ccccc3c2Cl)CC1` (stereo not given), for which the Potency is 20.9 µM (active).

Consider `CC[C@H](NC(=O)[C@H](CS(=O)(=O)CC1CC1)N[C@@H](c1ccc(F)cc1)C(F)(F)F)C(=O)C(=O)NC1CC1`, for which the “viability (% of control)” value was 114%.

As for `CC(C)(O)CC(=O)NCCn1ccc2ncnc(Nc3ccc(Oc4cccc(C(F)(F)F)c4)c(Cl)c3)c21`, the Potency was 16.6 µM (active).

`c1cc(N[C@@H]2CCNC2)nc(-c2cnc3ccc(-c4cn[nH]c4)cn23)c1`: the Potency was 16.6 µM (active).

On to `NC(=O)c1cnc(N[C@@H]2CCCC[C@@H]2N)nc1Nc1cccc(-n2nccn2)c1`, for which the Potency is 16.6 µM (active).

On to `NCC1CCC(C(=O)O)CC1` (stereo not given), for which the “viability (% of control)” value was 94.1% [at 15.6 µM].

Consider `C[C@@H](NCCCc1cccc(C(F)(F)F)c1)c1cccc2ccccc12`, for which the Potency was 23.5 µM (active).

With `NC(=O)Nc1sc(-c2ccc(F)cc2)cc1C(N)=O`, the Potency was 1.86 µM (active).

In the case of `Cc1ccccc1-n1c(Cn2nc(-c3cccc(O)c3)c3c(N)ncnc32)nc2cccc(C)c2c1=O`, the Potency is 14.8 µM (active).

In the case of `CN1CCc2c(c3ccccc3n2Cc2ccc(C(=O)NO)cc2)C1`, the Potency was 20.9 µM (active).

In the case of `Cc1ccc2c(c1)C(=O)[C@]1(O)CCN(c3ccccc3)C1=N2`, the Potency is 23.5 µM (active).

As to `CC(C)Cn1cnc2c(N)nc3ccccc3c21`, the “viability (% of control)” value was 93.3% [at 15.6 µM].

As to `OC(c1cc(C(F)(F)F)nc2c(C(F)(F)F)cccc12)C1CCCCN1` (stereo not given), the Potency is 23.5 µM (active).

Take `CCN(CC)CCCC(C)Nc1c2ccc(Cl)cc2nc2ccc(OC)cc12` (stereo not given): the Potency was 7.42 µM (active).

For the molecule `COC(=O)Nc1cc(Nc2cc(NC3CC3)c3ncc(C#N)n3n2)c(Cl)c(N2CCN(C)CC2)c1`, the Potency is 2.63 µM (active).

On to `Cc1cccc(-c2[nH]c(C(C)(C)C)nc2-c2ccc3c(c2)OCO3)n1`, for which the Potency was 6.61 µM (active).

Take `CCOc1cc(C(=O)N2CCC(N3CCN(C)CC3)CC2)ccc1Nc1ncc2c(n1)N(C1CCCC1)c1ccccc1C(=O)N2C`: the Potency was 11.8 µM (active).

`COc1ccc(CC2SC(=O)NC2=O)cc1C(=O)NCc1ccc(C(F)(F)F)cc1` (stereo not given): the “viability (% of control)” value was 91.9%.

As for `O=C1NC(=O)/C(=C/c2ccc3nccnc3c2)S1`, the “viability (% of control)” value is 95.1%.

In the case of `CC1CCC(C(=O)N(c2cc(C#CC(C)(C)C)sc2C(=O)O)C2CCC(O)CC2)CC1` (stereo not given), the Potency was 18.6 µM (active).

Regarding `CC(C)S(=O)(=O)c1ccc2nccc(Nc3ccc4scnc4c3)c2c1`, the “viability (% of control)” value is 80.1%.

Take `CC(C)(C)OC(=O)N[C@H]1CCCCCC=C[C@@H]2C[C@@]2(C(=O)NS(=O)(=O)C2CC2)NC(=O)[C@@H]2C[C@@H](OC(=O)N3Cc4cccc(F)c4C3)CN2C1=O`: the “viability (% of control)” value is 109%.

`O=c1cc(N2CCOCC2)oc2c(-c3cccc4c3sc3ccccc34)cccc12`: the Potency was 5.9 µM (active).

As for `O=C(O)[C@H](Cc1c[nH]c2ccccc12)N1C(=O)c2ccccc2C1=O`, the “viability (% of control)” value is 95.1%.

Take `O=C(Nc1cccnc1)N1CCC(Cc2cccc(Oc3ccc(C(F)(F)F)cn3)c2)CC1`: the Potency was 20.9 µM (active).

For the molecule `COc1cc(N2CCC(O)CC2)ccc1Nc1cc(Nc2ccccc2S(=O)(=O)C(C)C)c2cc[nH]c2n1`, the Potency was 16.6 µM (active).

On to `C[C@H](NC(=O)Cc1cc(F)cc(F)c1)C(=O)N[C@H](C(=O)OC(C)(C)C)c1ccccc1`, for which the “viability (% of control)” value was 99.2%.

Regarding `O=C(NC[C@H](O)CN1CCc2ccccc2C1)c1ccnc(NC2CCC2)c1`, the “viability (% of control)” value is 102%.

For `Cc1cc(C(=O)N2CCN(c3cccc(Cl)c3)CC2)n(-c2ccccc2)n1`, the Potency was 2.09 µM (active).

On to `CC(C)c1ccccc1Cc1cc(C(=O)Nc2ccc(S(=O)(=O)c3ccccc3C(C)(C)C)cc2)c(O)c(O)c1O`, for which the Potency was 9.34 µM (active).

On to `CCc1cncnc1N1CCN(Cc2nc3ccc(C(F)(F)F)cc3[nH]2)CC1`, for which the Potency was 13.2 µM (active).

Consider `Cc1cccc(Oc2cnc(=O)[nH]c2)c1`, for which the “viability (% of control)” value was 103%.
